This is an account of results in PubChem BioAssay (NCATS).

The target in assay [1] is Bile acid receptor (Homo sapiens) (UniProt Q96RI1). Kind of assay: qHTS assay for small molecule antagonists of farnesoid X receptor signaling (AID 588526; calls by dose curve; further: on the % scale 0 is the no-effect control and ±100 the full control effect). Put shortly: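 Beta-lactamase reporter antagonist mode: HEK293T FXR-UAS-bla cells, titrated compound, CDCA stimulation, 16 h 37 C, CCF4 dye 2 h RT. Data normalized to CDCA 50 uM and DMSO; Hill-fit IC50.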
Sequence of Bile acid receptor (Homo sapiens) (Q96RI1 whole entry, looked up): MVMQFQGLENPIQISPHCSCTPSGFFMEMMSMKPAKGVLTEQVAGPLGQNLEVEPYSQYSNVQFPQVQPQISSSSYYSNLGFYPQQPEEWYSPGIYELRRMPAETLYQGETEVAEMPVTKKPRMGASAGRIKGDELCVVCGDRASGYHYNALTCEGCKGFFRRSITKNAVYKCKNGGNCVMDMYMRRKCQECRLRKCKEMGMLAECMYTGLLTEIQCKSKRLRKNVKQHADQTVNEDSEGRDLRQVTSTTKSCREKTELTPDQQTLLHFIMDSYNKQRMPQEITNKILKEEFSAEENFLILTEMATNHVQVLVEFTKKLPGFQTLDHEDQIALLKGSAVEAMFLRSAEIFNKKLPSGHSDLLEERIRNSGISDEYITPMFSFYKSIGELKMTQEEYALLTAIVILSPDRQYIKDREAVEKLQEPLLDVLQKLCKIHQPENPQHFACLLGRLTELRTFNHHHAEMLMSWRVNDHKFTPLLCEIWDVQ
Background: Quantitative high-throughput screening tests each substance at several concentrations.

Assay [2] concerns the target Glucocorticoid receptor (Homo sapiens) (UniProt P04150). Kind of assay: qHTS assay for small molecule agonists of glucocorticoid receptor signaling (AID 588532; active means well fitted curve in the direction sought with a large enough effect in the signal ratio, with a control signal flat; the % refers to the signal ratio;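 further: 100% = dexamethasone at 0.1 µM and 0% = DMSO only wells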). The conditions noted are these: HeLa MMTV-bla, beta-lactamase ratio, agonist, 18 h; stronger effect = higher value; percent of dexamethasone control, DMSO zero. The gist of the method:
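Quantitative HTS using CellSensor MMTV-bla HeLa cells in charcoal/dextran-treated serum; compounds tested up to 92 uM. After 18 h at 37 C, CCF4 dye reported reporter induction.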

Assay [3] shares this target. In words: qHTS assay for small molecule antagonists of glucocorticoid receptor signaling (AID 588533; active means well fitted inhibition curve with a large enough effect in the signal ratio, with a control signal flat, not every such curve was filed as active; the % refers to the signal ratio;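 further: cells stimulated with 2 nM dexamethasone as agonist; on the % scale 0 is the no-effect control and ±100 the full control effect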). The gist of the method:
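Antagonist-mode qHTS: compound titrations added to GRE-bla HeLa cells, then dexamethasone 2 nM final; 18 h, 37 C. CCF4 FRET fluorescence normalized to dexamethasone and DMSO; IC50 from Hill fit.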

A short description of assay [4]: qHTS assay for small molecule antagonists of peroxisome proliferator-activated receptor delta signaling (AID 588535; active means well fitted inhibition curve with a large enough effect in the signal ratio, with a control signal flat, not every such curve was filed as active; the % refers to the signal ratio;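 on max response: cells co-treated with a PPAR-delta agonist as stimulator during compound exposure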). The conditions noted are these: HEK293T PPARd-UAS-bla, beta-lactamase FRET ratio, 18 h; 460 nm channel. The gist of the method: (§1)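 Antagonist-mode qHTS using GeneBLAzer PPAR-delta-UAS-bla HEK293T cells; compound exposure 18 hrs at 37 C over a titration. Ratiometric CCF4 fluorescence at 460/530 nm; concentration-response points fitted to the Hill equation.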

For assay [5], the target named is Peroxisome proliferator-activated receptor delta (Homo sapiens) (UniProt Q03181). The assay is described as above. The gist of the method:
as §1

Assay [6] deals with Peroxisome proliferator-activated receptor gamma (Homo sapiens) (UniProt P37231). In words: qHTS assay for small molecule agonists of peroxisome proliferator-activated receptor gamma signaling (AID 588536; active means well fitted curve in the direction sought with a large enough effect in the signal ratio, with a control signal flat, not every such curve was filed as active; the % refers to the signal ratio;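 further: 0% = DMSO basal wells and 100% = rosiglitazone at 2 µM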). The gist of the method:
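Using GeneBLAzer HEK293 cells, response was quantified by CCF4 fluorescence and normalized between basal DMSO (0%) and rosiglitazone 2 uM (100%); curves yielded half-maximal stimulation concentration and efficacy.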

Assay [7] shares this target. Kind of assay: qHTS assay for small molecule antagonists of peroxisome proliferator-activated receptor gamma signaling (AID 588537; active means well fitted inhibition curve with a large enough effect in the signal ratio, with a control signal flat, not every such curve was filed as active; the % refers to the signal ratio;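 further: reporter cells co-stimulated with 50 nM rosiglitazone agonist during compound treatment; % of control where 0% means no effect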). Put shortly:
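Cell-based beta-lactamase assay; GW9662 served as the antagonist control. Stimulation used rosiglitazone, final 50 nM, 16 h, 37 C.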

For assay [8], the target named is Vitamin D3 receptor (Homo sapiens) (UniProt P11473). Kind of assay: qHTS assay for small molecule antagonists of vitamin D receptor signaling (AID 588541; calls by dose curve;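 further: receptor activated by calcitriol during compound treatment; series mostly up to about 77 µM; on the % scale 0 is the no-effect control and ±100 the full control effect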). Put shortly: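 Antagonist-mode beta-lactamase reporter assay: HEK293T VDR-UAS-bla cells were exposed to titrated compound alongside 1-alpha,25-dihydroxyvitamin D3 at 3 nM final for 16 h. Values were normalized to the 50 nM agonist control and DMSO basal, with IC50 and efficacy from Hill equation fits.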

Assay [9] has the same target. In words: qHTS assay for small molecule agonists of vitamin D receptor signaling (AID 588543; calls by dose curve;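 further: 0% = DMSO basal and 100% = reference agonist control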). The gist of the method:
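Reporter cells (HEK293T, VDR-UAS-bla) were seeded in medium with 2% charcoal-stripped serum and incubated 5 h, then compounds in concentration series were added for 16 h at 37 °C. Stimulation was scaled between DMSO basal and 50 nM 1α,25-dihydroxyvitamin D3.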

The nature of assay [10]: qHTS assay for small molecule agonists of retinoid X receptor alpha signaling (AID 588544). The conditions noted are these: HEK293T RXRa-UAS-bla, beta-lactamase reporter, 18 h; 530 nm emission.
Assay [11] in a line: qHTS assay for small molecule antagonists of retinoid X receptor alpha signaling (AID 588546; active means well fitted inhibition curve with a large enough effect in the signal ratio, with a control signal flat, not every such curve was filed as active; the % refers to the signal ratio;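 further: cells stimulated with 9-cis-retinoic acid as agonist; on the % scale 0 is the no-effect control and ±100 the full control effect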). The conditions noted are these: HEK293T RXRa-UAS-bla, beta-lactamase ratio, antagonist mode; measured here: W530 green channel, cytotoxicity proxy. Put shortly: (§2)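 Beta-lactamase reporter inhibition, read as CCF4 fluorescence ratio (ex 405, em 460/530 nm) after 2 h at RT. HEK293T UAS-bla cells, 2500/well, were stimulated with 9-cis-RA at 500 or 100 nM final alongside test compound for 18 h at 37 C.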

In assay [12] the target is Retinoic acid receptor RXR-alpha (Homo sapiens) (UniProt P19793). The description is as above. The conditions noted are these: HEK293T RXRa-UAS-bla, beta-lactamase ratio, antagonist mode. Put shortly:
as §2

Assay [13] addresses Thyroid hormone receptor beta (Homo sapiens) (UniProt P10828). In words: qHTS assay for small molecule antagonists of thyroid hormone receptor beta signaling (AID 588547; active means well fitted inhibition curve with a large enough effect in the signal ratio, with a control signal flat, not every such curve was filed as active; the % refers to the signal ratio). The conditions noted are these: TR-UAS-bla HEK293, beta-lactamase ratio, antagonist mode, 18 h. Put shortly: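 Inhibition of T3-driven (0.4nM final) beta-lactamase reporter activity was measured over 0.59 nM to 92 uM compound after 18 h at 37 C. The cells were GripTite HEK293 TR-UAS-bla in charcoal/dextran-stripped serum, with CCF4 ratio read-out and IC50 from Hill fits.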

The target in assay [14] is Voltage-gated inwardly rectifying potassium channel KCNH2 (Homo sapiens) (UniProt Q12809). Kind of assay: qHTS Assay for Small Molecule Inhibitors of the Human hERG Channel Activity (AID 588834).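 Further: top concentration of the series differs between compounds; on the % scale 0 is the no-effect control and ±100 the full control effect; lower thallium flux fluorescence means stronger hERG block; nearly all actives have a fitted effect of over 50% in size.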 The gist of the method: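 Step 1: BacMam hERG transduction of U2OS, 4 hrs RT. Step 2: overnight 37 °C, plate 2000 cells/well, 4 hr. Step 3: FluxOR load, compound 10 min, stimulate, read fluorescence.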
Sequence of Voltage-gated inwardly rectifying potassium channel KCNH2 (Homo sapiens) (Q12809 whole entry, looked up): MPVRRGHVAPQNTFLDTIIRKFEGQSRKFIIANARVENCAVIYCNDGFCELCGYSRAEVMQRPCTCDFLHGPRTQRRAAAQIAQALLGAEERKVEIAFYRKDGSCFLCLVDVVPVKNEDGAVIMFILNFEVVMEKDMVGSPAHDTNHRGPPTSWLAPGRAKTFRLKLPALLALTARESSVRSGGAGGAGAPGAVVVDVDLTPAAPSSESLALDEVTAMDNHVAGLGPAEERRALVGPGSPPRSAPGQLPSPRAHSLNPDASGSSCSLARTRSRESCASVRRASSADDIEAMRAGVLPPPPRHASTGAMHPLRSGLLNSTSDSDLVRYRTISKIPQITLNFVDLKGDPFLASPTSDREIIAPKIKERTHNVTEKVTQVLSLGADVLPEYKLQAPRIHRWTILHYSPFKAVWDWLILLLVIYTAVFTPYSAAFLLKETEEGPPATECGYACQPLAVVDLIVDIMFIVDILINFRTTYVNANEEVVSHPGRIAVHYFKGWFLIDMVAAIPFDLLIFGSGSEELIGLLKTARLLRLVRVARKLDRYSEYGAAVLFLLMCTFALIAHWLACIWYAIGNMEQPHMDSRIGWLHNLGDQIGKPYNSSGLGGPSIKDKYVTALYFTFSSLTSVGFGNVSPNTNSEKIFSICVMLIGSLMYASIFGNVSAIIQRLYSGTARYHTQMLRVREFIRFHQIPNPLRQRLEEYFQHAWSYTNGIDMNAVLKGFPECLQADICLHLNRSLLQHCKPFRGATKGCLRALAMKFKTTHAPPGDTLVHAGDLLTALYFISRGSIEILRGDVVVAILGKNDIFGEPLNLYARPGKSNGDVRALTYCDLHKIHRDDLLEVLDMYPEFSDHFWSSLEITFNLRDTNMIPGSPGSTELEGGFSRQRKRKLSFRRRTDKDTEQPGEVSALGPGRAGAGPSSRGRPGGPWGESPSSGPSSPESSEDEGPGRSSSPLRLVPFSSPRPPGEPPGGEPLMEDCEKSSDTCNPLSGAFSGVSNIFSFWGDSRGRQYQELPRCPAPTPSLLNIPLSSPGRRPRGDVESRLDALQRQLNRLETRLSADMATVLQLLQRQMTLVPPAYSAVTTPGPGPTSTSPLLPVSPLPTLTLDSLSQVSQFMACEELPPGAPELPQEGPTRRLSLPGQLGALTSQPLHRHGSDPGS

Assay [15] has as its target Luciferin 4-monooxygenase (Photinus pyralis) (UniProt P08659). Kind of assay: Biochemical firefly luciferase enzyme assay for NPC (AID 624030).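 Further: purified P. pyralis luciferase at 10 nM with luciferin and ATP substrate; series mostly up to about 59 µM; 0% = DMSO and -100% = full luciferase inhibition by PTC124 control; nearly all actives have a fitted effect of over 70% in size.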 The gist of the method:
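Direct inhibition of firefly luciferase enzyme (10 nM final, 50 mM Tris Acetate) assessed by luminescence within 5 minutes. Percent activity scaled between DMSO and PTC124 positive control, with concentration-effect curves classified by fit quality and response.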

The nature of assay [16]: S16 Schwann cell viability assay (CellTiter-Glo assay) (AID 624031).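 Further: cellular ATP luminescence as a viability measure; series mostly up to about 58 µM; plate controls were DMSO-treated cells for no effect and cell-free wells for full effect; nearly all actives have a fitted effect of over 70% in size.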 The gist of the method: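 This viability control uses native rat S16 Schwann cells grown in DMEM plus 10% FBS. After a 24 h compound treatment at 37 °C, CellTiter-Glo luminescence reports ATP content, scaled against DMSO-treated and cell-free wells.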
A general note: In ATP-based viability assays light output follows the ATP content of the culture.

Assay [17] addresses Thyroid hormone receptor beta (Homo sapiens) (UniProt P10828). In words: qHTS assay for small molecule agonists of thyroid hormone receptor beta signaling (AID 588545; calls by dose curve;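 further: 0% = DMSO only and 100% = 10 nM T3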). The gist of the method:
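TR-UAS-bla GripTite HEK 293 cells (2500/well, medium with 2% charcoal/dextran FBS) were treated in agonist mode for 18 h at 37 C, titrated. Beta-lactamase was read by CCF4 ratio after 2 h; normalized to 10 nM T3 (100%) and DMSO, Hill-fitted for EC50 and efficacy.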

The nature of assay [18]: S16 Schwann cell PMP22 intronic element firefly luciferase assay (AID 624032). Further: nearly all actives have a fitted effect of over 30% in size. Further: potency means the concentration at half of the fitted maximal effect. Put shortly: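 Luciferase reporter of PMP22 intronic-element expression in stably transfected S16 rat Schwann cells, read by ONE-Glo luminescence after 24 h compound exposure at 37 C. Activity scaled between DMSO (0%) and positive-control PTC124; concentration-effect curves quality-classified.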

Where “and” joins values, the source holds several entries; their conditions need not be identical. Equal values may be shown once. Results filed as inconclusive are left out. Calls of active or inactive are those of the source. Unless noted, the call rests on the fitted dose curve; in most records, active means well fitted curve in the direction sought with a large enough effect; inconclusive means small, poorly fitted or top-dose-only effect, or another doubt; inactive means no such curve, though single readings can be large; an effect the other way counts as inactive or inconclusive.

Sequence of Luciferin 4-monooxygenase (Photinus pyralis) (P08659 whole entry, looked up): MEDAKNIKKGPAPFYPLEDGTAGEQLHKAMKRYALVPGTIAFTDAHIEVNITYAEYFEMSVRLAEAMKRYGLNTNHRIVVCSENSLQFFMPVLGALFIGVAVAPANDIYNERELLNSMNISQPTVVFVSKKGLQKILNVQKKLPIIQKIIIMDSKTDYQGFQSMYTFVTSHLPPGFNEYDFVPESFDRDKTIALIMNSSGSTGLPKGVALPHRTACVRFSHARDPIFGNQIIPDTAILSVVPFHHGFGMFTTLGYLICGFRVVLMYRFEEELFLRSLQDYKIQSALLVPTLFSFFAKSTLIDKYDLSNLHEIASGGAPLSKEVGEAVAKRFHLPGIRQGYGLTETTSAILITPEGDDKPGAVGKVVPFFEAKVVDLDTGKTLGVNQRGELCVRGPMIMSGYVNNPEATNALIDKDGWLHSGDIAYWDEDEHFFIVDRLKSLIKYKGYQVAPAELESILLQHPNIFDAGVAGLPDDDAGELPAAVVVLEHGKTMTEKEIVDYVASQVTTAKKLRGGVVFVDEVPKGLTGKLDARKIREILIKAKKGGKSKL
Sequence of Peroxisome proliferator-activated receptor gamma (Homo sapiens) (P37231 whole entry, looked up): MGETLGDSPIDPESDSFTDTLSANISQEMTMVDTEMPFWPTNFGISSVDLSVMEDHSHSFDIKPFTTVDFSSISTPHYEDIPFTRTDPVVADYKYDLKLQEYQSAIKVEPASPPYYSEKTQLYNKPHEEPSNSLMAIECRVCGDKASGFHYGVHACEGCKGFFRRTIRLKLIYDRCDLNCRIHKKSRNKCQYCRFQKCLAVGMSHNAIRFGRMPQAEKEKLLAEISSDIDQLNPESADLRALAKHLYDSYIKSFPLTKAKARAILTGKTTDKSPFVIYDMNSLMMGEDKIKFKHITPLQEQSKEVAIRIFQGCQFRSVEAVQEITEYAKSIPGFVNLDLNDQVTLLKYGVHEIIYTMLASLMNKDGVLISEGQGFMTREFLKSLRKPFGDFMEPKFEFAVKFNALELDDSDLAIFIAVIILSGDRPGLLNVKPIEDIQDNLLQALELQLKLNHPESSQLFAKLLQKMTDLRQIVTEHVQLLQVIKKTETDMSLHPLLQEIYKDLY
Sequence of Peroxisome proliferator-activated receptor delta (Homo sapiens) (Q03181 whole entry, looked up): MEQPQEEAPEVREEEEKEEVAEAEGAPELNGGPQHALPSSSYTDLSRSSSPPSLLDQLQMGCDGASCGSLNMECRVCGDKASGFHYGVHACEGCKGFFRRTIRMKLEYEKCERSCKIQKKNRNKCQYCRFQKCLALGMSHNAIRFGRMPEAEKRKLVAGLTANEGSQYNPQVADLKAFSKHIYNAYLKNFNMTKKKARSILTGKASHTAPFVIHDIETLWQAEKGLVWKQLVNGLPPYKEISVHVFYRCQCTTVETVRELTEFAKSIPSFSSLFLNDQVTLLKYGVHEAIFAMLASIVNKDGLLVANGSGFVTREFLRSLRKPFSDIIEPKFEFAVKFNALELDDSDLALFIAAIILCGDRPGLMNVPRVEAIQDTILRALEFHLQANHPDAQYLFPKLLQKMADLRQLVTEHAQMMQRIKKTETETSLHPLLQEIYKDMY
Sequence of Glucocorticoid receptor (Homo sapiens) (P04150 whole entry, looked up): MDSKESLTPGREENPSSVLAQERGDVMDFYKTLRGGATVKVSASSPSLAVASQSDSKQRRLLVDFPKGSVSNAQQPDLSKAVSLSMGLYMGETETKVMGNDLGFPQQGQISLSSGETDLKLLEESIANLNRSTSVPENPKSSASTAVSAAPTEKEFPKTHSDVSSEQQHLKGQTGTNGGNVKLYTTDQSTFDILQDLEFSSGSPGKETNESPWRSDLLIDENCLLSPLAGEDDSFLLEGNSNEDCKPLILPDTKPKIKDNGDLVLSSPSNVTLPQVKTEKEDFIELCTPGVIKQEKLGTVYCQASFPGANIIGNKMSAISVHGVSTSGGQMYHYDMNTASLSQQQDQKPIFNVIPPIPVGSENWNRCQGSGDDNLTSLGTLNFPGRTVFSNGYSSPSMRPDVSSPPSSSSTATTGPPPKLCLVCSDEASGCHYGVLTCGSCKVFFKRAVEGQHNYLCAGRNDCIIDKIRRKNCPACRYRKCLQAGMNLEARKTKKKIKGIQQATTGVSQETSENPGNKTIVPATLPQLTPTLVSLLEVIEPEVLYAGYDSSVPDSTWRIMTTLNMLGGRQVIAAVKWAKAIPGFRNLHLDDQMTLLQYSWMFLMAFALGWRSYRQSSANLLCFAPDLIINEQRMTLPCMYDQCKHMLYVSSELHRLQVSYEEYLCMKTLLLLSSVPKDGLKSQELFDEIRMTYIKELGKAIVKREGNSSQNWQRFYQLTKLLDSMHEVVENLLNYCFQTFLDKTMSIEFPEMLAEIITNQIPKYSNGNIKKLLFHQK
Sequence of Thyroid hormone receptor beta (Homo sapiens) (P10828 whole entry, looked up): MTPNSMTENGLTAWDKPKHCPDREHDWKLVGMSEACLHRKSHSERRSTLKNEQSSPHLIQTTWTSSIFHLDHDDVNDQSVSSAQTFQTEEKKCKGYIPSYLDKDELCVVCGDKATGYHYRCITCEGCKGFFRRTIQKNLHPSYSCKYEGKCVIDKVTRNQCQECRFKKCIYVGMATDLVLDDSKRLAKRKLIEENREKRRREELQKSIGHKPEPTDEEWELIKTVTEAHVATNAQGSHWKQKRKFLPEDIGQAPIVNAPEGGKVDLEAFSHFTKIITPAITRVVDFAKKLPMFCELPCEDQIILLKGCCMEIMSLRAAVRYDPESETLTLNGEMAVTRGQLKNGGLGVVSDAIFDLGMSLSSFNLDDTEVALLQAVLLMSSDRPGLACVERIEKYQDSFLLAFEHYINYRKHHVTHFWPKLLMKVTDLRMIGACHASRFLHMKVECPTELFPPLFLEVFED
Sequence of Retinoic acid receptor RXR-alpha (Homo sapiens) (P19793 whole entry, looked up): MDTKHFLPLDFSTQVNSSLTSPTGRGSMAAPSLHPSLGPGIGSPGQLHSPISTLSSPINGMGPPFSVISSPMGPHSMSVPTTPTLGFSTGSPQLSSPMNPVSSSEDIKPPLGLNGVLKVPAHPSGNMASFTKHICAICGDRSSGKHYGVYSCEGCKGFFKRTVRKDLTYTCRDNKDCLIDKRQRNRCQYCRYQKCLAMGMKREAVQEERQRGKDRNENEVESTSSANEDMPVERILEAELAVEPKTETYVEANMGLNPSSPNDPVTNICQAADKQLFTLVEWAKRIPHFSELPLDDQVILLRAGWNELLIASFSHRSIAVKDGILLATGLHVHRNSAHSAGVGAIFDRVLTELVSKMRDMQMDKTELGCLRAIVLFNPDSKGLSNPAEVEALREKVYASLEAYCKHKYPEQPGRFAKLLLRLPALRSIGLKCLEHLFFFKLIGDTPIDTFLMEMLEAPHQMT

Consider `CCN(CC)C(=O)c1cccc(C)c1`, for which the compound was called inactive in [1], in assay [3], in assay [5], in assay [6], in assay [7] and in assay [8]. For the same compound, the result in assay [9] and in assay [16] was inactive. Also, the activation in assay [2] was -2.58% (inactive) and -6.82% (inactive). Also, the max response in assay [4] is -21.8%; in assay [10], -4.92% and 6.96%; in assay [11], -0.756% and -2.65%; in assay [12], 0.203% (inactive) and -8.17% (inactive). The activity change % (negative = inhibition) in [13] was -13.1% (inactive). Also, the Potency result in [14] and in [15] was “inactive” each time.

Turning to `CCCCCC(N)=O`, the max response is -31.8% in assay [4], -21.2% in assay [10], -2.91% in assay [11] and -2.1% (inactive) in assay [12]. In addition, the compound was classed as inactive in assay [5], in [6], in assay [7], in assay [8], in [9] and in assay [17]. The call in assay [16] was inactive. Also, the activity change % (negative = inhibition) in assay [13] is -10.5% (inactive). In assay [14], the Potency result was “inactive”. The Potency in assay [18] was 14.4 µM (active).

Regarding `Cc1ccc(C(C)C)c(O)c1`, in assay [2], the activation was -10.5% (inactive). In addition, the compound was called inactive in [3], in assay [5], in assay [6], in [8], in [9] and in assay [17]. The result in assay [16] was inactive. Also, the max response in [4] is -0.969%; in assay [10], -0.0487%; in [11], -9.5%; in assay [12], -24.5% (inactive). The activity change % (negative = inhibition) in [13] is -7.05% (inactive). For the same compound, the Potency result in [14] and in assay [15] was “inactive” in each case.

Turning to `CC(=O)Nc1ccccc1`, the outcome in assay [1], in [3], in [5], in assay [6], in [7] and in assay [8] was inactive. In addition, the compound was classed as inactive in assay [9], in assay [17] and in [16]. The activation in [2] is -0.909% (inactive). The max response in assay [4] is 17.1%; in assay [10] it was -17.4%; in assay [11], -2.29%; in assay [12] it was -0.837% (inactive). For the same compound, the activity change % (negative = inhibition) in assay [13] is 8.98% (inactive). In addition, the Potency result in assay [14], in assay [15] and in assay [18] was “inactive” throughout.

`FC(F)(F)C(Cl)Br` (stereo not given): the activation in [2] is -1.46% (inactive). Besides, the compound was called inactive in assay [3], in assay [5], in assay [6], in assay [7], in assay [17] and in [16]. Moreover, the max response in assay [4] was -35.1%; in assay [10], -10.5%; in assay [11], -1.63%; in [12], -3.82% (inactive). The activity change % (negative = inhibition) in assay [13] is 8.04% (inactive). Moreover, in assay [15], the Potency entry is “inactive”.

As for `CC[N+](CC)(CC(=O)Nc1c(C)cccc1C)Cc1ccccc1`, the compound was called inactive in assay [6], in [7], in assay [8], in assay [9] and in assay [16]. The max response in assay [10] was -1.28%; in assay [11], -13%; in [12], -2.97% (inactive). For the same compound, the Potency result in [14], in [15] and in assay [18] was “inactive” throughout.

For the compound `COCC(=O)Nc1c(I)c(C(=O)NCC(O)CO)c(I)c(C(=O)N(C)CC(O)CO)c1I` (stereo not given), the Potency entry in assay [14] is “inactive”.

Consider `O=C1C(c2[nH]c3ccccc3c2O)=Nc2ccccc21`, for which the compound was classed as inactive in [1], in [3], in assay [5], in assay [17] and in [16]. The activation in assay [2] is 5.37% (inactive). Also, the max response in assay [4] is 32.9%; in assay [10] it was 16.9%; in assay [11], 0.17%; in assay [12], 9.96% (inactive). The activity change % (negative = inhibition) in [13] was 0.455% (inactive). Moreover, the Potency entry in assay [14] was “inactive”.
